87 sequences from article PMC10668032, “Altered binding affinity of SIX1-Q177R correlates with enhanced WNT5A and WNT pathway effector expression in Wilms tumor” can be followed below.

In all, about 33,000 sequences were measured (“e-score”: median about -0.05, highest 2% from about 0.38 on). Only a selection was taken, and the highest values are over-represented in it overall.

This assay concerns the target T1, SIX1-Q177R homeodomain (human, UniProt Q15475 108-198, Q177R).
T1 sequence: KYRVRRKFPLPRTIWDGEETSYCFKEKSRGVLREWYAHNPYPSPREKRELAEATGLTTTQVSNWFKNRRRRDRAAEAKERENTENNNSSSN
Nature of the assay: universal protein binding microarray; Universal all-10-mer PBM (8x60K, AMADID 030236), 300 nM GST-tagged protein, Alexa Fluor 488 anti-GST; buffer, salt, pH and temperature not stated (as in Berger); high values mean tight binding. The settings on record: protein: ivt; tags: N-terminal GST; dsDNA, one strand shown. The gist of the method:
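Duplicate protein binding microarrays (universal 'all 10-mer', 8×60K format) were incubated with GST-tagged homeodomains at 300 nM final concentration. Binding was quantified as 8-mer E-scores with the Universal PBM Analysis Suite.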
With AGTGTGTC, the binding signal amounted to 0.283 ± 0.029 E-score.
The value for CCGCCACA was 0.282 ± 0.0124 E-score.
The value for ACACTTCA was 0.313 ± 0.047 E-score; that for GACCCCTC was 0.26 ± 0.015 E-score.
With CCAGTGTC, the binding signal turned out to be 0.431 ± 0.00754 E-score.
On to GCACCAGA, for which the binding signal was 0.181 ± 0.0305 E-score.
The value for GCTTACAC was 0.437 ± 0.0203 E-score.
As to CGGGTACC, the binding signal was determined as 0.16 ± 0.0136 E-score.
The value for ACACAACC was 0.219 ± 0.0237 E-score; that for ATTGAGTG was 0.18 ± 0.0318 E-score.
On to CGCCACAC, for which the binding signal worked out at 0.314 ± 0.0118 E-score.
The value for CCTGTGTA was 0.192 ± 0.0408 E-score.
On to ATAACACA, for which the binding signal was determined as 0.2399 ± 0.00217 E-score.
The value for ACGTACCC was 0.202 ± 0.00673 E-score; that for ACCAGTAC was 0.151 ± 0.0205 E-score.
The value for ACCACCCT was 0.183 ± 0.0205 E-score; that for CCTGTGAC was 0.194 ± 0.0117 E-score.
The value for CGCTCTAC was 0.157 ± 0.026 E-score.
For the sequence CACCCTGG, the binding signal worked out at 0.315 ± 0.016 E-score.
The value for ACCTAGTG was 0.232 ± 0.0203 E-score.
Take ATCTTACA: the binding signal amounted to 0.262 ± 0.0268 E-score.
The value for AACACGCA was 0.396 ± 0.0109 E-score.
The value for AGACCCTA was 0.195 ± 0.0142 E-score; that for ACTTCTAC was 0.182 ± 0.0104 E-score; that for CCGATACC was 0.361 ± 0.0126 E-score.
The value for ATAGTGTC was 0.3846 ± 0.00175 E-score; that for CCGGTATC was 0.284 ± 0.0126 E-score; that for GAGAATAC was 0.194 ± 0.00365 E-score.
For CACGCTCG, the binding signal came out at 0.242 ± 0.0063 E-score.
The value for AAACACTG was 0.344 ± 0.0208 E-score; that for AGTGATAC was 0.265 ± 0.0283 E-score; that for ACACTTAC was 0.378 ± 0.013 E-score.
The value for GACACCGA was 0.486 ± 0.00613 E-score.
The value for AACGGTGC was 0.184 ± 0.0227 E-score; that for CCGGTTAC was 0.1852 ± 0.000205 E-score; that for ACCTGCCT was 0.198 ± 0.0238 E-score.
As for CCAACACC, the binding signal amounted to 0.47 ± 0.00509 E-score.
The value for AAAGTGTG was 0.184 ± 0.0165 E-score; that for CACTAGCG was 0.188 ± 0.0248 E-score.
As to GAGATGTA, the binding signal was 0.1954 ± 0.000318 E-score.
The value for ACATGGGT was 0.209 ± 0.0274 E-score.
On to TGTAGACA, for which the binding signal worked out at 0.2571 ± 0.000438 E-score.
With CACCTTCC, the binding signal was found to be 0.307 ± 0.017 E-score.
The value for CGTGTGCC was 0.168 ± 0.0218 E-score.
Regarding TCACCCCA, the binding signal was determined as 0.184 ± 0.0578 E-score.
For ATTCGCAA, the binding signal came to 0.162 ± 0.0131 E-score.
The value for CAACGACA was 0.197 ± 0.0113 E-score; that for AGTGACCC was 0.234 ± 0.019 E-score.
The value for CGCACACG was 0.24 ± 0.0245 E-score; that for ACTCAACA was 0.172 ± 0.00693 E-score.
The value for AGGTGCTC was 0.158 ± 0.0126 E-score; that for CCATACAC was 0.3962 ± 0.00378 E-score; that for CACTACTC was 0.21 ± 0.00852 E-score.
Regarding CTTACACA, the binding signal stood at 0.231 ± 0.0061 E-score.
The value for AACGCCGT was 0.159 ± 0.0311 E-score; that for AGGTGTGA was 0.4098 ± 0.00286 E-score; that for AAACACCA was 0.454 ± 0.0052 E-score.
Take CACCTTAC: the binding signal was 0.248 ± 0.036 E-score.
The value for GTATCCTA was 0.187 ± 0.00559 E-score; that for GTCGTACA was 0.26 ± 0.00478 E-score.
The value for CCCGGGAG was 0.189 ± 0.00274 E-score; that for CCGGTGTA was 0.4859 ± 0.00134 E-score.
The value for ACACTGAA was 0.349 ± 0.00868 E-score.
On to ATACGACA, for which the binding signal is 0.18 ± 0.0318 E-score.
The value for AGGTGTAT was 0.441 ± 0.0169 E-score.
The value for CACCGCGG was 0.3509 ± 0.00344 E-score; that for AGCAACAC was 0.361 ± 0.00441 E-score.
Turning to GGGTCCCA, the binding signal was determined as 0.1517 ± 0.0014 E-score.
The value for CATCAGCG was 0.153 ± 0.0322 E-score.
The value for CGGGTCTC was 0.207 ± 0.0182 E-score; that for TGTCAAAA was 0.198 ± 0.0336 E-score; that for CGGGTAAA was 0.194 ± 0.0165 E-score.
The value for ATGGTGTC was 0.486 ± 0.00186 E-score; that for CGGGTCGC was 0.189 ± 0.0605 E-score; that for ACCCCGAG was 0.317 ± 0.0221 E-score.
On to ACGGAACA, for which the binding signal came out at 0.212 ± 0.00638 E-score.
The value for AAAGGGGG was 0.233 ± 0.0235 E-score; that for ACGCCACT was 0.159 ± 0.00951 E-score; that for AGTGACTC was 0.193 ± 0.0365 E-score.
The value for GGGGGTAA was 0.354 ± 0.0195 E-score; that for CGTAACAC was 0.4096 ± 0.00185 E-score.
On to CAAGTGTC, for which the binding signal was 0.379 ± 0.0101 E-score.
Regarding TAGAGTAA, the binding signal is 0.199 ± 0.00264 E-score.
The value for CGCGATAC was 0.254 ± 0.0107 E-score; that for CCCAACAC was 0.403 ± 0.0145 E-score.
The value for ACACGCCC was 0.4216 ± 0.00148 E-score.
The value for AAACACCG was 0.4654 ± 0.00275 E-score.
